From PubChem BioAssay (Tox21)
Several values for one entry are separate records, joined by “and”; a condition that tells them apart may be missing. Equal values may be shown once. Results filed as inconclusive are left out. Some compounds were tested as several samples or in several runs, with calls that do not always agree. Activity calls are given as the source filed them. Calls follow the shape of the dose curve; as a rule, active = well fitted cell-killing curve with a large enough effect in the repeat runs; inconclusive = weak or mixed curves, or effect the other way; inactive = no such curve, though single readings can be large or run the other way.

assay: qHTS assay to identify aromatase inhibitors - cell viability counter screen (AID 743084); settings: MCF-7 aro ERE viability, CellTiter-Fluor, 24 h; series mostly up to 70.3 µM; activity change, negative = cytotoxicity: at the top concentration;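 also: cells stimulated with testosterone during compound exposure; nearly all actives have a fitted effect of over 55% in size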
% is scaled to controls: 0 for no effect and ±100 for the full control effect; potency is read from the fitted curve at half-maximal effect.

SMILES | Potency | activity change, negative = cytotoxicity
CC[C@H]1OC(=O)[C@H](C)C(=O)[C@H](C)[C@@H](O[C@@H]2O[C@H](C)C[C@H](N(C)C)[C@H]2O)[C@](C)(OC)C[C@@H](C)C(=O)[C@H](C)[C@H]2N(CCCCn3cnc(-c4cccnc4)c3)C(=O)O[C@]12C | inactive and 15 µM (active) | –
CCCCCCCC/C=C\CCCCCCCC(=O)N(CCO)CCO | – | -13% (inactive)
CC1(C)S[C@@H]2[C@H](NC(=O)[C@H](N)c3ccc(O)cc3)C(=O)N2[C@H]1C(=O)O | – | 18.2% (inactive)
CC[C@@]1([C@@H]2O[C@@H]([C@H]3O[C@@](O)(CO)[C@H](C)C[C@@H]3C)C[C@@H]2C)CC[C@H]([C@]2(C)CC[C@]3(C[C@H](O)[C@@H](C)[C@@H]([C@@H](C)[C@@H](OC)[C@H](C)C(=O)O)O3)O2)O1 (stereo in doubt) | inactive | –
CO/N=C(\C(=O)N[C@@H]1C(=O)N2C(C(=O)[O-])=C(C[n+]3cccc4c3CCC4)CS[C@H]12)c1csc(N)n1 | – | -0.202% (inactive)
FC(F)(F)C(F)(F)C(F)(F)C(F)(F)C(F)(F)F | – | 14.8% (inactive)
O=C(O)C[C@H](O)C[C@H](O)/C=C/c1c(C2CC2)nc2ccccc2c1-c1ccc(F)cc1 | – | 8.36% (inactive)
CCN(CC)CC#CCOC(=O)C(O)(c1ccccc1)C1CCCCC1 (configuration not stated) | 11.9 µM (active) | –
C[N+](C)(C)CCOP(=O)(O)OP(=O)([O-])OC[C@H]1O[C@@H](n2ccc(N)nc2=O)[C@H](O)[C@@H]1O | inactive | –
CC1(C)C[C@@H]1C(=O)N/C(=C\CCCCSC[C@H](N)C(=O)O)C(=O)O | inactive | –
CCOc1cc(CC(=O)N[C@@H](CC(C)C)c2ccccc2N2CCCCC2)ccc1C(=O)O | – | 3.93% [at 32.5 µM] (inactive)
CCC(NC(C)C)C(O)c1ccc(O)c(O)c1 (configuration not stated) | – | -9.18% (inactive)
CN1C(=O)C[C@@H](C(=O)N[C@@H](Cc2cnc[nH]2)C(=O)N2CCC[C@H]2C(N)=O)NC1=O | – | 12% (inactive)
CC1(C)S[C@@H]2[C@H](NC(=O)[C@@H](NC(=O)N3CCNC3=O)c3ccccc3)C(=O)N2[C@H]1C(=O)O | – | 4.49% [at 32.5 µM] (inactive)
O=C(O)c1cc2cc(Cc3cccnc3)ccc2o1 | – | 14.6% (inactive)
O=C(O)c1ccc(NC2OC[C@@H](O)[C@H](O)[C@H]2O)cc1 (some centres not stated) | – | 2.48% (inactive)
CCN1\C(=C/C=C/C=C/c2sc3ccccc3[n+]2CC)Sc2ccccc21 | 11.9 µM (active) | –
CCCCCCOC(=O)c1cccnc1 | – | 1.09% (inactive)
N[C@H](C(=O)O)[C@@H]1CC(Cl)=NO1 | – | -10.6% (inactive)

SMILES | Potency | activity change, negative = cytotoxicity
CCN(CC)CCn1c(=O)c(Cc2ccc(OC)cc2)nc2ccccc21 | – | -4.13% (inactive)
CCCCC[C@H](O)/C=C/[C@@H]1[C@@H](C/C=C\CCCC(=O)O)[C@@H](O)C[C@H]1O | inactive | –
CC(C)=CCC/C(C)=C/CC/C(C)=C/CC/C(C)=C/CC1=C(C)C(=O)c2ccccc2C1=O | inactive | –
CC(C)NCC1CCc2cc(CO)c([N+](=O)[O-])cc2N1 (configuration not stated) | – | 23% [at 32.5 µM] (inactive)
NCC(O)CC(=O)O (configuration not stated) | – | 11.1% (inactive)
FC(F)(F)COCC(F)(F)F | – | 0.516% (inactive)
CC1=C(/C=C/C(C)=C/C=C/C(C)=C/C=C/C=C(C)/C=C/C=C(C)/C=C/C2=C(C)CCCC2(C)C)C(C)(C)CCC1 | – | 10.9% (inactive)
C[C@@H]1O[C@@H](OC[C@H]2O[C@@H](Oc3c(-c4ccc(OCCO)c(OCCO)c4)oc4cc(OCCO)cc(O)c4c3=O)[C@H](O)[C@@H](O)[C@@H]2O)[C@H](O)[C@H](O)[C@H]1O | – | 0.811% (inactive)
NS(=O)(=O)c1cc(Cl)c(Cl)c(S(N)(=O)=O)c1 | – | 19.4% [at 32.5 µM] (inactive)
C[C@]12O[C@H](C[C@]1(O)CO)n1c3ccccc3c3c4c(c5c6ccccc6n2c5c31)CNC4=O | 23.7 µM (active) | –
CC1(C)S[C@@H]2[C@H](N3C(=O)C(c4ccccc4)NC3(C)C)C(=O)N2[C@H]1C(=O)O (some centres not stated) | – | -1.3% (inactive)
Nc1c(CC(=O)O)cccc1C(=O)c1ccccc1 | inactive | –
c1ccc(-c2ccc(C(c3ccccc3)n3ccnc3)cc2)cc1 (configuration not stated) | – | 9.12% (inactive)
CNCC(=O)N[C@@H](CCCN=C(N)N)C(=O)N[C@H](C(=O)N[C@@H](Cc1ccc(O)cc1)C(=O)N[C@H](C(=O)N[C@@H](Cc1cnc[nH]1)C(=O)N1CCC[C@H]1C(=O)N[C@@H](C)C(=O)O)C(C)C)C(C)C | – | -1.35% (inactive)
C/C=C/C1=C(C(=O)O)N2C(=O)[C@@H](NC(=O)[C@H](N)c3ccc(O)cc3)[C@H]2SC1 | – | -3.28% (inactive)
C=N[C@@H](C(=O)N[C@@H]1C(=O)N2[C@@H]1SC(C)(C)[C@@H]2C(=O)O)c1ccccc1 | – | -1.97% (inactive)
CO[C@H]1C[C@H](O[C@H]2[C@H](C)[C@@H](O[C@@H]3O[C@H](C)C[C@H](N(C)C)[C@H]3O)[C@@H](C)C[C@]3(CO3)C(=O)[C@H](C)[C@@H](O)[C@@H](C)[C@@H](C)OC(=O)[C@@H]2C)O[C@@H](C)[C@@H]1O | – | 1.37% [at 32.5 µM] (inactive)
NC[C@H]1O[C@H](O[C@H]2[C@H](O)[C@@H](O[C@H]3O[C@H](CO)[C@@H](O)[C@H](N)[C@H]3O)[C@H](N)C[C@@H]2N)[C@H](N)C[C@@H]1O | – | 4.07% [at 32.5 µM] (inactive)
